Results: PubChem BioAssay AID1159580 (chemical genetic matrix, 2015)
Several values for one entry are separate records, joined by “and”; a condition that tells them apart may be missing. Equal entries are not always repeated. Hit rate of the full screen: of about 5,500 compounds, about 2,000 (36%) were called active. Another 18% or so got no clear call; they are omitted. Rule as the data show it: active = normalized growth mostly below about 0.91 (no sharp cut-off); inconclusive = no clear call, values can overlap the other calls; inactive = mostly above about 0.92. The list shows a part of the results.

Experiment: chemical genetic growth profiling, strain panel (AID 1159580);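 also: tested at 20 µM; growth read once vehicle control cultures reached saturation at 30 °C; 1 = growth at the plate median or of vehicle wells; lower values mean less growth of the strain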
Details: S. cerevisiae deletion strains, growth OD

Measured: normalized growth

COc1ccc(OC)c(C(O)CNC(=O)CN)c1 (stereo not given)
inactive: locus YAL021C, strain ccr4, hits give low values 0.984 | locus YAL026C, strain drs2, hits give low values 1 | locus YAL030W, strain snc1, hits give low values 1.01 | locus YBL061C, strain skt5, hits give low values 1.01 | locus YBR009C, strain hhf1, hits give low values 1 | locus YBR021W, strain FUR4, hits give low values 1.02 | locus YBR023C, strain chs3, hits give low values 1 | locus YBR171W, strain sec66, hits give low values 1.02 | locus YBR229C, strain ROT2, hits give low values 0.961 | locus YBR231C, strain swc5, hits give low values 1 | locus YBR279W, strain paf1, hits give low values 1.01 | locus YCL011C, strain gbp2, hits give low values 1.01 | locus YCL016C, strain dcc1, hits give low values 1.01 | locus YCL029C, strain bik1, hits give low values 0.987 | locus YCL061C, strain MRC1, hits give low values 1.01 | locus YCL069W, strain vba3, hits give low values 1.01 | locus YCR088W, strain abp1, hits give low values 0.996 | locus YDL005C, strain med2, hits give low values 1 | locus YDL035C, strain GPR1, hits give low values 0.986 | locus YDL040C, strain nat1, hits give low values 0.997 | locus YDL074C, strain BRE1, hits give low values 0.962 | locus YDL101C, strain DUN1, hits give low values 0.987 | locus YDL134C, strain PPH21, hits give low values 1 | locus YDL185W, strain tfp1, hits give low values 0.979 | locus YDL192W, strain arf1, hits give low values 0.964 | locus YDR001C, strain nth1, hits give low values 0.997 | locus YDR069C, strain doa4, hits give low values 1 | locus YDR101C, strain arx1, hits give low values 0.98 | locus YDR137W, strain rgp1, hits give low values 1.01 | locus YDR150W, strain NUM1, hits give low values 0.993 | locus YDR159W, strain sac3, hits give low values 0.989 | locus YDR162C, strain NBP2, hits give low values 0.983 | locus YDR195W, strain ref2 0.977 | locus YDR297W, strain sur2, hits give low values 1 | locus YDR318W, strain mcm21, hits give low values 0.982 | locus YDR334W, strain swr1, hits give low values 1.01 | locus YDR335W, strain msn5, hits give low values 1 | locus YDR388W, hits give low values 0.983 | locus YDR392W, strain spt3, hits give low values 1.02 | locus YDR502C, strain sam2, hits give low values 0.981 | locus YEL003W, strain gim4, hits give low values 0.998 | locus YEL037C, strain rad23, hits give low values 1 | locus YEL061C, strain CIN8 (second series), hits give low values 1.01 | locus YEL061C, strain CIN8, hits give low values 0.979 | locus YER015W, strain faa2, hits give low values 1.02 | locus YER016W, strain bim1, hits give low values 1 | locus YER110C, hits give low values 0.973 | locus YER111C, strain swi4, hits give low values 1.01 | locus YER155C, strain BEM2 (second series), hits give low values 1.01 | locus YER155C, strain BEM2, hits give low values 1 | locus YER167W, strain BCK2, hits give low values 1.01 | locus YFR010W, strain ubp6, hits give low values 1.01 | locus YGL078C, strain dbp3, hits give low values 0.974 | locus YGL086W, strain mad1, hits give low values 0.979 | locus YGL167C, strain pmr1, hits give low values 0.995 | locus YGL173C, strain kem1, hits give low values 0.995 | locus YGL227W, strain vid30, hits give low values 1 | locus YGL240W, strain doc1, hits give low values 1.02 | locus YGL248W, strain PDE1, hits give low values 0.967 | locus YGL253W, strain hxk2, hits give low values 1.02 | locus YGR135W, strain pre9, hits give low values 0.999 | locus YGR229C, strain SMI1, hits give low values 0.99 | locus YGR252W, strain gcn5, hits give low values 0.956 | locus YHR013C, strain ard1, hits give low values 1.01 | locus YHR027C, strain rpn1, hits give low values 0.999 | locus YHR030C, strain SLT2, hits give low values 1 | locus YHR079C, strain IRE1 (second series), hits give low values 0.991 | locus YHR079C, strain IRE1, hits give low values 1.01 | locus YHR094C, strain hxt1, hits give low values 0.978 | locus YHR129C, strain ARP1, hits give low values 0.996 | locus YHR142W, strain chs7, hits give low values 0.997 | locus YIL066C, strain RNR3, hits give low values 0.969 | locus YIL073C, strain SPO22, hits give low values 0.985 | locus YIL125W, strain kgd1, hits give low values 0.975 | locus YIR030C, strain dcg1, hits give low values 0.986 | locus YJL092W, strain hpr5, hits give low values 1.01 | locus YJL095W, strain BCK1 (second series), hits give low values 1 | locus YJL095W, strain BCK1, hits give low values 0.975 and 1.03 | locus YJL115W, strain asf1, hits give low values 1 | locus YJL129C, strain trk1, hits give low values 0.999 | locus YJL134W, strain LCB3, hits give low values 0.991 | locus YJL154C, strain vps35, hits give low values 0.992 | locus YJL164C, strain tpk1, hits give low values 1 | locus YJL166W, strain qcr8, hits give low values 1 | locus YJL168C, strain set2, hits give low values 0.976 | locus YJL187C, strain SWE1 (second series), hits give low values 0.958 | locus YJL187C, strain SWE1, hits give low values 1 | locus YJR043C, strain POL32, hits give low values 0.944 | locus YJR066W, strain TOR1, hits give low values 1 | locus YJR075W, strain HOC1, hits give low values 0.993
